Our source for the composite z-score and z-score values is PubChem BioAssay.

Active and inactive are the calls of the source.

The nature of test [1]: compounds binding Alexa647 anti-His antibody – biochemical, small-molecule microarray, 635 nm fluorescence, artefact control for SMM control protein annotation, primary screen (AID 1128).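 Also: score merges feature fluorescence with signal-to-noise for each printed compound spot.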 As to conditions: higher = more signal.
The test system of test [2] is Human papillomavirus type 1a E7 protein (residues 1-88). As to the kind of experiment: HPV1a E7 small-molecule binders, primary screen, biochemical, small-molecule microarray, residues 1-88, 635 nm (AID 1129). Conditions: small-molecule microarray binding, fluorescence 635 nm; higher = more signal.
Test [3] concerns the target Focal adhesion kinase 1 (Homo sapiens) (UniProt Q05397). In words: PTK2 protein binding on printed compound slides – biochemical, small-molecule microarray, 635/667 nm fluorescence, BSA, DTT, primary screen (AID 1130).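 Also: composite of spot emission at 667 nm and signal to noise over triplicate slides.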 Conditions: 635 nm fluorescence, higher = more signal.
The subject of test [4] is Fibrinogen (Alexa647-labelled). In words: Alexa647-fibrinogen binding to printed small molecules – biochemical, small-molecule microarray, 635/667 nm fluorescence, artefact control for SMM control-protein annotation, profiling panel (AID 1131).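 Also: z-score merges 667 nm fluorescence with per-spot signal-to-noise over triplicate slides.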 As to conditions: fibrinogen-A647 binding fluorescence, higher = more signal.
Test [5] has as its target Follistatin (Homo sapiens) (UniProt P19883). As to the kind of experiment: FST protein binding to printed compounds – biochemical, small-molecule microarray, 635/667 nm fluorescence, primary screen (AID 1132). Conditions: 635 nm fluorescence, higher = more signal.
Test [6] has as its target Fibroblast growth factor 2 (Homo sapiens) (UniProt P09038). In words: basic fibroblast growth factor binding to printed compounds – biochemical, small-molecule microarray, 635/667 nm fluorescence, primary screen (AID 1133). As to conditions: FGF2, fluorescence 635/667, higher = more signal.
Test [7] in a line: JC-1 mitochondrial potential readout, lung cancer cells – cell-based, A549, JC-1 fluorescence, basal, 24 h, 100 nL, profiling panel (AID 1138).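 Also: A549 lung adenocarcinoma cells under basal conditions with no added stimulus; test concentration not given here.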 As to conditions: higher = more signal.
A further test has as its system Lefty1. As to the kind of experiment: Lefty1 protein binding to printed compounds – biochemical, small-molecule microarray, 635/667 nm fluorescence, primary screen (AID 1139). As to conditions: fluorescence 635/667, higher = more signal.
Test [8] deals with wheat germ agglutinin (Triticum aestivum), Alexa647-labelled. In words: Alexa647-WGA lectin binding to printed small molecules – biochemical, small-molecule microarray, 635/667 nm fluorescence, artefact control for SMM control-protein annotation, profiling panel (AID 1140).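 Also: score merges 667 nm feature emission with signal to noise over triplicate slides.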 Conditions: WGA-A647 binding, 635 nm fluorescence, higher = more signal.
The target in test [9] is Luciferin 4-monooxygenase (Photinus pyralis) (UniProt P08659). As to the kind of experiment: inhibition of purified Photinus pyralis luciferase – biochemical, luminescence, purified enzyme, 2006 set, primary screen (AID 1141).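 Also: cell-free assay with purified firefly luciferase at 100 ng per well in PBS; test concentration not given here.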 Conditions: purified firefly luciferase, SteadyGlo luminescence, 30 min; higher = more signal, called active from +8 up or from −8 down.
Sequence of Luciferin 4-monooxygenase (Photinus pyralis) (P08659 whole entry, looked up): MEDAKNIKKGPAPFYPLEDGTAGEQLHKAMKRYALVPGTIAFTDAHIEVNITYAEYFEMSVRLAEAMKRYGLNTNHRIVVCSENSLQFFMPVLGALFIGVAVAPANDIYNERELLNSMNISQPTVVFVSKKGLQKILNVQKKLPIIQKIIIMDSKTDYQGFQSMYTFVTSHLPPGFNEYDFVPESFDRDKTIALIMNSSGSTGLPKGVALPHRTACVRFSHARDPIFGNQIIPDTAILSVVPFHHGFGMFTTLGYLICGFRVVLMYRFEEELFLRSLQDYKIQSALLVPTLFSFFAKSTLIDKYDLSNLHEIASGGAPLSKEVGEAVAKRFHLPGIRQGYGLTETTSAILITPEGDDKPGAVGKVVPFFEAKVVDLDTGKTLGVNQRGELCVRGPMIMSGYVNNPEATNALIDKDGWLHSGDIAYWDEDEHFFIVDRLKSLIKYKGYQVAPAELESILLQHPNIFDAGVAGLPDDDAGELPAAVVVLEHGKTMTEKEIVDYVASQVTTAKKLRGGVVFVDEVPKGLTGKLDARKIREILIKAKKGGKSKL

Sequence of Follistatin (Homo sapiens) (P19883 whole entry, looked up): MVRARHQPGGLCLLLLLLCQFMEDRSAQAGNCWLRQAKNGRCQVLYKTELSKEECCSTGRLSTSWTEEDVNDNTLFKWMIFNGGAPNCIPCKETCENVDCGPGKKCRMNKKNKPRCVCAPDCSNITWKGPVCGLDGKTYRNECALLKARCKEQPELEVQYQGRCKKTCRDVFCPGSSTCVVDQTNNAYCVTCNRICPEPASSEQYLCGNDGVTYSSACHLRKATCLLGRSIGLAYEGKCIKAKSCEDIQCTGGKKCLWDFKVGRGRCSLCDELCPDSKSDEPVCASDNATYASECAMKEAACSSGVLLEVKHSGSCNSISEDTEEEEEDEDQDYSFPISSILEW
Sequence of Fibroblast growth factor 2 (Homo sapiens) (P09038 whole entry, looked up): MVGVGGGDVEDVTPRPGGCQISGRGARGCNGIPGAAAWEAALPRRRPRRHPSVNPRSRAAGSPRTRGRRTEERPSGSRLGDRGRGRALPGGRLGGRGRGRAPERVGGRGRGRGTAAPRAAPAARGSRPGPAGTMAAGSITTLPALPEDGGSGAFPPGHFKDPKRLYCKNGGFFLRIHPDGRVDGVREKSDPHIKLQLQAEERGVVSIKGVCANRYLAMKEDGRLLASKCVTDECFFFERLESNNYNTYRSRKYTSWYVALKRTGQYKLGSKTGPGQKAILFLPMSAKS
Sequence of Focal adhesion kinase 1 (Homo sapiens) (Q05397 whole entry, looked up): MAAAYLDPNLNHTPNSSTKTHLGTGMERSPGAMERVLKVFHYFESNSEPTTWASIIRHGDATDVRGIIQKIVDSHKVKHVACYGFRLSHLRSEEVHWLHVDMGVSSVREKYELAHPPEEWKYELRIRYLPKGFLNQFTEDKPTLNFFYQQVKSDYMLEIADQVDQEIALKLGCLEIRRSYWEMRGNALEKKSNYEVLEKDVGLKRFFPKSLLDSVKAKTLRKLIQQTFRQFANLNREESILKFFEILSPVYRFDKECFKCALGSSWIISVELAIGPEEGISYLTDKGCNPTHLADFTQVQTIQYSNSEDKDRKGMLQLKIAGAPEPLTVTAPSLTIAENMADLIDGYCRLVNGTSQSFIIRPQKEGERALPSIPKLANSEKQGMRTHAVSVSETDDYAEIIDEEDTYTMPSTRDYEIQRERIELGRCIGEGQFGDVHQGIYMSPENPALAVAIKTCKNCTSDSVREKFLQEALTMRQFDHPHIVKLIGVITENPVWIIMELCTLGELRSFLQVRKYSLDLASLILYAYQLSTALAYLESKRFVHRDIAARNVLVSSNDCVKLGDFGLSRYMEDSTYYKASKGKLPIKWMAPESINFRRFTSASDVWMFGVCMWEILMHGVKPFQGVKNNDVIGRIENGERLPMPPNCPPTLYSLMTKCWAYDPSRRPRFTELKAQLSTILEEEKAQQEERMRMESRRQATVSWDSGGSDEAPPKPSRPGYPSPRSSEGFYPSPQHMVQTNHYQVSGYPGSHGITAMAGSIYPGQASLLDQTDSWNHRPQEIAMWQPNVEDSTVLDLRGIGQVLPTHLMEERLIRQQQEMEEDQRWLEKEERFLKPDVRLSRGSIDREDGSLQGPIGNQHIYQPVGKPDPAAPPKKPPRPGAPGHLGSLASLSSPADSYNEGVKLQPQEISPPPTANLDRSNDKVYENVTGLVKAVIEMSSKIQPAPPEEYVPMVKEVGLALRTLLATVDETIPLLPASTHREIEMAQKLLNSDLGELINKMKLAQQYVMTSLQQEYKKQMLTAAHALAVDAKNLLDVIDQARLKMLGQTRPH

On to `CN(C)C(=O)[C@]1(CCC(=O)OC(C)(C)C)N=C(c2ccc(OCCCO)cc2)O[C@@H]1c1ccccc1N=[N+]=[N-]`, for which the composite z-score in test [1] came to 0.128; in test [2], 1.3; in test [3], 0.383; in test [4], 0.996; in test [5] it was 1.25; in [6], 0.347. The composite z-score with Lefty1 is -0.037; in test [8], 1.15. The z-score in test [7] is 0.752; in test [9], -7.84 (inactive).
Take `O=C1OCCC=C[C@H]2OC34C=CCN(Cc5ccccc5)C(=O)[C@H]3N(CCCCCO)C(=O)[C@@H]4C12` (stereo not given in full): the composite z-score in test [1] was 0.206; in test [2], 0.702; in [3], 1.95; in test [4] it was -1.44; in [5], -0.618; in test [6], -1.16. The results for the composite z-score (in the test with Lefty1; in test [8]) were 0.475 and 0.809, respectively. Further, the z-score in [7] is 0.758; in test [9] it was 0.0657 (inactive).
With `COc1ccc(C#Cc2ccc3c(c2)[C@]2(C(=O)N3)[C@H](C(=O)NC[C@H](O)c3ccccc3)[C@H]3C(=O)O[C@H](c4ccccc4)[C@H](c4ccccc4)N3[C@@H]2c2ccccc2OCCO)cc1`, the composite z-score came out at 1.05 in test [1]; 1.19 in test [2]; 0.686 in test [3]; 0.844 in [4]; 1.09 in test [5]; 0.604 in test [6]. The composite z-score in the test with Lefty1 was found to be 1.42; in [8], 0.855. Moreover, the z-score is -1.79 in [7] and -0.361 (inactive) in test [9].
Regarding `CCOC(=O)[C@H]1C[C@H]2O[C@@]23C[C@H]1C(=O)N1CCCC1[C@@H]3O[Si](C)(C)C(C)(C)C` (stereo not given in full), the composite z-score is -0.288 in [1]; -0.311 in test [2]; -0.349 in test [3]; -0.466 in test [4]; -0.068 in [5]; -0.0656 in [6]. Besides, the composite z-score in the test with Lefty1 is 0.225; in test [8] it was -0.339. In addition, the z-score in [7] was -0.341; in [9], 0.261 (inactive).
Turning to `COc1ccc([Si](C)(C)[C@@H]2[C@@H](CC(=O)N3CCC[C@H]3CO)O[C@]3(C(=O)N(C)c4c(Br)cc(C)cc43)[C@H]2C)cc1`, the composite z-score in [1] was 0.437; in [2] it was 1.15; in test [3], 0.393; in test [4] it was 0.935; in [5], 1.17; in test [6] it was 0.987. Moreover, the figures for the composite z-score (with Lefty1; in [8]) were 1.19 and 0.0832, respectively. Further, the figures for the z-score in test [7] and in test [9] were 0.66 and -0.297 (inactive), respectively.
In the case of `CS(=O)(=O)CCOC(=O)C1=CC(c2ccc(CO)cc2)=CC(C2CC2)N(Cc2cc3c(cc2Br)OCO3)C=C1C(=O)OCCS(C)(=O)=O` (stereo not given), the composite z-score in test [1] came to 1.92; in test [2], 1.21; in [3] it was 0.608; in test [4], 0.896; in test [5] it was 0.678; in test [6] it was 0.763. The values for the composite z-score (in the test with Lefty1; in test [8]) were 1.09 and 0.953, respectively. Also, the z-score in test [7] was 2.44; in test [9], -1.51 (inactive).
As to `CO[C@H]1O[C@H](CO)[C@@H](OC(=O)Nc2ccc3c(c2)OCO3)[C@H](OC(=O)Nc2ccccc2)[C@H]1OC(=O)Nc1ccccc1`, the composite z-score in test [1] was determined as 1.77; in test [2], 1.28; in test [3] it was 0.927; in test [4], 0.995; in [5] it was 1.32; in test [6] it was 0.924. In addition, the composite z-score in the test on Lefty1 was 1.29; in test [8], 0.928. The figures for the z-score in test [7] and in [9] were -0.925 and -0.546 (inactive), respectively.
`COc1ccc(C(O)C2C=CC3C(=O)N(c4ccccc4)C(=O)C3N2Nc2ccc([N+](=O)[O-])cc2)cc1OCc1ccccc1` (stereo not given): the composite z-score in [1] was found to be 1.71; in [2], 1.2; in test [3], 0.315; in test [4], 0.995; in [5], 0.508; in [6] it was 0.156. The figures for the composite z-score (in the test on Lefty1; in [8]) were -0.29 and 1.45, respectively. Moreover, the z-score in test [7] was 0.41; in test [9], 1.42 (inactive).
Consider `CC(C)(C)OC(=O)CC[C@]1(C(=O)N2CCCCC2)N=C(c2ccc(OCCCO)cc2)O[C@H]1c1ccccc1N=[N+]=[N-]`, for which the composite z-score came out at 2.92 in test [1]; 1.26 in [2]; 1.91 in test [3]; 0.753 in [4]; 0.771 in test [5]; 1.6 in [6]. The composite z-score in the test with Lefty1 was 0.513; in test [8], 0.971. For the same compound, the values for the z-score in [7] and in [9] were 2.83 and -12.8 (active), respectively.
In the case of `COC(=O)c1c(CC[C@@H](CO)NC(=O)N[C@@H](Cc2ccccc2)Cn2cc(C3(O)CCCCC3)nn2)oc(C(C)=O)c1C(=O)OC`, the composite z-score in test [1] was 1.37; in test [2], 0.868; in test [3], 0.0673; in test [4] it was 0.307; in test [5], 0.691; in test [6], 0.957. For the same compound, the composite z-score in the test with Lefty1 is 1.31; in test [8], -0.267. Moreover, the z-score in [7] was -0.941; in test [9] it was 0.896 (inactive).
On to `CC(C)(C)N1CC=CC23O[C@@H]4C=CCOC(=O)[C@@H]4[C@H]2C(=O)N(CCCCCO)[C@@H]3C1=O` (stereo not given in full), for which the composite z-score in [1] was 3.57; in test [2], -1.45; in test [3], -0.758; in test [4], -2.1; in test [5] it was -0.889; in test [6], -0.326. Moreover, the results for the composite z-score (in the test with Lefty1; in test [8]) were -1.17 and -1.31, respectively. For the same compound, the z-score was -0.879 in test [7] and 0.107 (inactive) in test [9].
Regarding `CC(C)C[C@@H]1NC(=O)[C@@H]2C[C@H](C(=O)NCCCCCC[N+](C)(C)C)[C@H](c3ccc(O)cc3)N2C1=O`, the composite z-score in test [1] was determined as 1.59; in test [2] it was 0.922; in test [3] it was 0.11; in test [4], 0.427; in test [5], 1.18; in [6], 0.998. Moreover, the composite z-score in the test with Lefty1 is 1.08; in test [8], 0.56. Besides, the values for the z-score in [7] and in test [9] were -0.158 and 0.0519 (inactive), respectively.
